# Laboratory results taken from article PMC11995724, “Antibiotic target discovery by integrated phenotypic and activity-based profiling of electrophilic fragments” (Cell chemical biology, 2025).
# Out of some 3,200 compounds screened, about 110 (3.4%) showed an effect of 50% or more. The entries come from a sample that favours strong results as a whole.
# System: T1, V. cholerae SAD30
# T1 construct: SAD30
# Set-up: species or system S. aureus MSSA476 (TSB) or V. cholerae SAD30 (LB); 384-well bacterial growth screen at 25 uM, OD600 relative to DMSO control
# Settings: relative growth, OD600, LB; 25 µM; inhibitor
row,Compound,% of control remaining [%]
1,"CCc1ccc(NC(=O)C(C)Cl)cc1 (stereo not drawn) [4-L15, 2-chloro-N-(4-ethylphenyl)propanamide]",96.9592
2,"COc1ccc(C=C(C#N)C(=O)Nc2cccc(C)c2)cc1 [8-M03, 2-cyano-3-(4-methoxyphenyl)-N-(3-methylphenyl)prop-2-enamide]",85.4521
3,"O=C(CCl)Nc1c(Cl)cccc1C(F)(F)F [5-B04, 2-chloro-N-[2-chloro-6-(trifluoromethyl)phenyl]acetamide]",98.0141
4,"CCN(Cc1ccc(Cl)s1)C(=O)CCl [6-M11, 2-chloro-N-[(5-chlorothiophen-2-yl)methyl]-N-ethylacetamide]",83.1169
5,"CN(C)S(=O)(=O)c1cccc(NC(=O)CCl)c1 [4-J08, 2-chloro-N-[3-(dimethylsulfamoyl)phenyl]acetamide]",94.3714
6,"O=C(CCl)NC1CCCc2nc(-c3ccccc3)sc21 (stereo not drawn) [7-B04, 2-chloro-N-(2-phenyl-4,5,6,7-tetrahydro-1,3-benzothiazol-7-yl)acetamide]",86.833
7,"COC(=O)c1ccc2[nH]cc(C(=O)CCl)c2c1 [10-D05, methyl 3-(2-chloroacetyl)-1H-indole-5-carboxylate]",99.1233
8,"CN(CC(=O)Nc1cccc(Cl)c1)C(=O)CCl [5-F18, 2-chloro-N-{[(3-chlorophenyl)carbamoyl]methyl}-N-methylacetamide]",84.0601
9,"CC(Cl)C(=O)Nc1ccc(S(=O)(=O)N2CCCCC2)cc1 (centres unmarked) [4-A12, 2-chloro-N-[4-(piperidine-1-sulfonyl)phenyl]propanamide]",95.234
10,"CS(=O)(=O)c1ccc(CNC(=O)CCl)cc1 [6-O12, 2-chloro-N-[(4-methanesulfonylphenyl)methyl]acetamide]",95.2507
11,"O=C(CCl)c1ccc2c(c1)CCN(C(=O)C(F)(F)F)C2 [10-E09, 1-[6-(2-chloroacetyl)-1,2,3,4-tetrahydroisoquinolin-2-yl]-2,2,2-trifluoroethan-1-one]",98.6558
12,"CCCCNC(=O)C(C#N)=Cc1ccc2c(c1)OCCO2 [9-G11, N-butyl-2-cyano-3-(2,3-dihydro-1,4-benzodioxin-6-yl)prop-2-enamide]",85.724
13,"Cc1n[nH]c(C)c1C=C(C#N)C(=O)Nc1ccc(SC(F)F)cc1 [8-E08, 2-cyano-N-{4-[(difluoromethyl)sulfanyl]phenyl}-3-(3,5-dimethyl-1H-pyrazol-4-yl)prop-2-enamide]",75.2549
14,"O=C1C=CC(=O)N1c1ccc(F)cc1 [10-M10, 1-(4-fluorophenyl)-2,5-dihydro-1H-pyrrole-2,5-dione]",16.8323
15,"Cc1cccc(C=C(C#N)C(=O)Nc2ccc(C(=O)O)cc2)c1 [8-M21, 4-[2-cyano-3-(3-methylphenyl)prop-2-enamido]benzoic acid]",75.7988
16,"CC(Cl)C(=O)N1CCc2ncccc2C1 (stereo not drawn) [7-I19, 2-chloro-1-(5,6,7,8-tetrahydro-1,6-naphthyridin-6-yl)propan-1-one]",77.5814
17,"O=C(CCl)N1CCC1c1cccc(F)c1 (stereo not drawn) [5-K10, 2-chloro-1-[2-(3-fluorophenyl)azetidin-1-yl]ethan-1-one]",86.5819
18,"Cc1ccccc1N1C(=O)C=CC1=O [10-J13, 1-(2-methylphenyl)-2,5-dihydro-1H-pyrrole-2,5-dione]",23.0664
19,"O=C(CCl)NCCc1cccc(Cl)c1 [5-O05, 2-chloro-N-[2-(3-chlorophenyl)ethyl]acetamide]",115.33
20,"O=C(CCl)c1ccc(CC(=O)N2CCOCC2)s1 [10-H06, 2-chloro-1-{5-[2-(morpholin-4-yl)-2-oxoethyl]thiophen-2-yl}ethan-1-one]",101.305
21,"Cc1c(Cl)cccc1NC(=O)CNC(=O)CCl [5-N20, 2-chloro-N-{[(3-chloro-2-methylphenyl)carbamoyl]methyl}acetamide]",102.049
22,"Cl.O=C(CCl)Nc1ccccn1 [5-B14, 2-chloro-N-(pyridin-2-yl)acetamide hydrochloride]",98.0141
23,"N#CC(=Cc1ccc([N+](=O)[O-])cc1)C(=O)Nc1ccc(Cl)cc1 [8-O11, N-(4-chlorophenyl)-2-cyano-3-(4-nitrophenyl)prop-2-enamide]",68.7288
24,"O=C(CCl)Nc1ccccc1Sc1ccc(Cl)cc1 [4-O13, 2-chloro-N-{2-[(4-chlorophenyl)sulfanyl]phenyl}acetamide]",72.9782

row,Compound,% of control remaining [%]
1,"Cc1cc(C(=O)C(C)Cl)c(C)n1-c1ccc(OC(F)F)cc1 (centres unmarked) [10-E10, 2-chloro-1-{1-[4-(difluoromethoxy)phenyl]-2,5-dimethyl-1H-pyrrol-3-yl}propan-1-one]",97.7206
2,"CC(C)NC(=O)C(C#N)=Cc1ccccc1 [8-L05, 2-cyano-3-phenyl-N-(propan-2-yl)prop-2-enamide]",76.8865
3,"O=C(CCl)c1ccoc1 [10-O09, 2-chloro-1-(furan-3-yl)ethan-1-one]",123.281
4,"CC(Cl)C(=O)N1CCCC(n2ccc(C(F)(F)F)n2)C1 (centres unmarked) [7-A08, 2-chloro-1-{3-[3-(trifluoromethyl)-1H-pyrazol-1-yl]piperidin-1-yl}propan-1-one]",84.3218
5,"N#CC(=Cc1cccc(Oc2ccccc2)c1)C(=O)N1CCCC1 [9-F06, 3-(3-phenoxyphenyl)-2-(pyrrolidine-1-carbonyl)prop-2-enenitrile]",85.724
6,"Cc1cc(F)c(C(=O)CCl)cc1F [10-L19, 2-chloro-1-(2,5-difluoro-4-methylphenyl)ethan-1-one]",32.7294
7,"O=C(CCl)NCCCC1CCCCC1 [6-O05, 2-chloro-N-(3-cyclohexylpropyl)acetamide]",100.256
8,"C=CC(=O)N(Cc1ccc(Cl)cc1Cl)CC1CCC(O)C1 (centres unmarked) [1-B04, N-[(2,4-dichlorophenyl)methyl]-N-[(3-hydroxycyclopentyl)methyl]prop-2-enamide]",107.949
9,"Cc1ccccc1NC(=O)C(C#N)=Cc1cc2c(cc1[N+](=O)[O-])OCO2 [9-P11, 2-cyano-N-(2-methylphenyl)-3-(6-nitro-1,3-dioxaindan-5-yl)prop-2-enamide]",84.5003
10,"O=C1C=CC(=O)N1c1ccccc1F [10-D17, 1-(2-fluorophenyl)-2,5-dihydro-1H-pyrrole-2,5-dione]",26.1835
11,"C=CC(=O)N1CCC(c2nc(C3CC3)no2)C1 (stereo not drawn) [2-E09, 1-[3-(3-cyclopropyl-1,2,4-oxadiazol-5-yl)pyrrolidin-1-yl]prop-2-en-1-one]",93.9014
12,"CN(Cc1ccccc1)S(=O)(=O)c1ccc(NC(=O)CCl)cc1 [5-K08, N-{4-[benzyl(methyl)sulfamoyl]phenyl}-2-chloroacetamide]",97.1735
13,"N#Cc1ccccc1NC(=O)CCl [5-P04, 2-chloro-N-(2-cyanophenyl)acetamide]",116.339
14,"N#CC(=Cc1cc([N+](=O)[O-])ccc1Cl)C(N)=O [8-F21, 3-(2-chloro-5-nitrophenyl)-2-cyanoprop-2-enamide]",76.0707
15,"C=CC(=O)N1CCC(C(=O)NCc2ccoc2C)CC1 [1-E14, N-[(2-methylfuran-3-yl)methyl]-1-(prop-2-enoyl)piperidine-4-carboxamide]",89.0882
16,"CC(=O)N(C)Cc1ccc(C(=O)CCl)cc1 [10-H04, N-{[4-(2-chloroacetyl)phenyl]methyl}-N-methylacetamide]",100.682
17,"O=C(CCl)Nc1nnc(-c2ccccc2Cl)s1 [6-K17, 2-chloro-N-[5-(2-chlorophenyl)-1,3,4-thiadiazol-2-yl]acetamide]",95.8574
18,"Cc1ccc(N2C(=O)C=CC2=O)c([N+](=O)[O-])c1 [10-N13, 1-(4-methyl-2-nitrophenyl)-2,5-dihydro-1H-pyrrole-2,5-dione]",27.1186
19,"CCOC(=O)c1c(NC(=O)CCl)sc(C)c1C [4-O15, ethyl 2-(2-chloroacetamido)-4,5-dimethylthiophene-3-carboxylate]",102.998
20,"Cc1ccc(C=C(C#N)C(=O)NCc2ccco2)o1 [8-P19, 2-cyano-N-[(furan-2-yl)methyl]-3-(5-methylfuran-2-yl)prop-2-enamide]",80.6934
21,"O=C(CCl)Nc1cccc(S(=O)(=O)N2CCOCC2)c1 [4-P08, 2-chloro-N-[3-(morpholine-4-sulfonyl)phenyl]acetamide]",121.458
22,"COc1ccc(C(=O)CCl)cc1Cl [10-D10, 2-chloro-1-(3-chloro-4-methoxyphenyl)ethan-1-one]",0.9351
23,"COc1ccc(OC)c(N2C(=O)C=CC2=O)c1 [10-N15, 1-(2,5-dimethoxyphenyl)-2,5-dihydro-1H-pyrrole-2,5-dione]",24.7808
